The target of experiment [1] is Thyrotropin receptor (Homo sapiens) (UniProt P16473). The experiment is described as follows: qHTS assay to identify small molecule agonists of the thyroid stimulating hormone receptor (TSHR) signaling pathway (AID 1224843; calls by dose curve; also: nearly all actives have a fitted effect of over 45% in size). In short, it runs like this:
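TSHR-expressing HEK293 cells (800 per well) were exposed to compounds for 30 min at room temperature. cAMP was then detected by HTRF competition with cAMP-d2 and anti-cAMP cryptate, read after 1 h at room temperature. Fifteen concentrations, triplicate.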
In general terms: In qHTS, concentration-response curves come from the screen itself.

A short description of experiment [2]: qHTS assay to identify small molecule agonists of the hypoxia (HIF-1) signaling pathway - cell viability counter screen (AID 1224844; calls by dose curve; also: nearly all actives have a fitted effect of over 50% in size; also: potency is read from the fitted curve at half-maximal effect). In a few lines: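 Cells (HRE-bla ME-180, 2,000 per well) sat 5 hrs at 37C, got compound for 17 hrs, were read for CCF4-AM FRET, and were finally lysed with CellTiter-Glo for a 30 min room-temperature luminescence read.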
Experiment [3] in a line: qHTS assay to identify small molecule agonists of H2AX (AID 1224845; active = well fitted activation curve with a large enough effect in the signal ratio in the repeat runs, not every such curve was filed as active; the % refers to the signal ratio). In a few lines:
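Wild-type CHO-K1 cells plated overnight, then exposed 3 hr at 37C to compounds at 15 concentrations (0.76% DMSO). Lysed, then HTRF anti-pH2AX(S139)-cryptate/anti-H2AX-d2 detection after 24 hr at room temperature; emissions 665 and 620 nm.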

Experiment [4] is described as follows: qHTS assay to identify small molecule agonists of the hypoxia (HIF-1) signaling pathway (AID 1224846; active = well fitted activation curve with a large enough effect in the signal ratio in the repeat runs, not every such curve was filed as active; the % refers to the signal ratio). In a few lines: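 A low-serum medium (0.5% dialyzed FBS) holding 2,000 HRE-bla ME-180 cells per well is preincubated for 5 hrs, dosed with compounds by pintool, and kept a further 17 hrs at 37C, 5% CO2 before CCF4-AM FRET detection of beta-lactamase.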
The nature of experiment [5]: qHTS assay to identify small molecule agonists of H2AX - cell viability counter screen (AID 1224847; calls by dose curve; also: top concentration of the series differs between compounds; nearly all actives have a fitted effect of over 30% in size). In a few lines:
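CHO-K1 cells plated overnight at 37C, then exposed 3 h at 37C to compounds at 15 concentrations (0.76% DMSO final). Viability by CellTiter-Glo luminescence after 30 min at room temperature.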

Experiment [6] in a line: qHTS RealTime-Glo MT Cell Viability Assay in HepG2 cells - 24 hour (AID 1224867). Also: nearly all actives have a fitted effect of over 50% in size. In a few lines: (§1)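 Luminescence read-out: viable HepG2 cells reduce a prosubstrate to a NanoLuc substrate, giving a signal proportional to live cell number. Reads taken at 0, 8, 16, 24, 32 and 40 h of compound exposure at 37 C.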
A short description of experiment [7]: A CellTox Green Cytotoxicity Assay to monitor cytotoxicity in HEK293 cells - 0 hour (AID 1224869). Also: nearly all actives have a fitted effect of over 50% in size. In a few lines:
(§2)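 Fluorescence intensity, read at 0, 8, 16, 24, 32 and 40 h of compound treatment, reflected dye binding to DNA of dead HEK293 cells; compounds (23 nL, DMSO) were added 5 h after plating cells with reagent.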

A short description of experiment [8]: qHTS RealTime-Glo MT Cell Viability Assay in HepG2 cells - 40 hour (AID 1224870). Also: nearly all actives have a fitted effect of over 50% in size. Also: potency is read from the fitted curve at half-maximal effect. In short, it runs like this:
(§3)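 HepG2 cells mixed with RealTime-Glo MT reagents (NanoLuc plus cell-permeant prosubstrate) were seeded at 600 cells/well, incubated 5 h at 37 C/5% CO2, then pinned with compounds in DMSO; nonlytic luminescence tracked viability during 40 h treatment.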

The nature of experiment [9]: qHTS RealTime-Glo MT Cell Viability Assay in HepG2 cells - 8 hour (AID 1224873). Also: nearly all actives have a fitted effect of over 55% in size. In short, it runs like this:
as §3

Experiment [10] can be described thus: A CellTox Green Cytotoxicity Assay to monitor cytotoxicity in HepG2 cells - 16 hour (AID 1224876). Also: nearly all actives have a fitted effect of over 45% in size. In short, it runs like this:
(§4)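 Using 1536-well format, dye-containing HepG2 suspension was seeded, allowed 5 h at 37 C/5% CO2, dosed by pintool with compounds, positive and negative controls, and imaged for fluorescence across 40 h.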

Experiment [11] in a line: qHTS RealTime-Glo MT Cell Viability Assay in HepG2 cells - 32 hour (AID 1224877). Also: nearly all actives have a fitted effect of over 55% in size. In a few lines:
as §1

Experiment [12] in a line: A CellTox Green Cytotoxicity Assay to monitor cytotoxicity in HepG2 cells - 24 hour (AID 1224878). Also: nearly all actives have a fitted effect of over 45% in size. In short, it runs like this:
as §4

Experiment [13] can be described thus: A CellTox Green Cytotoxicity Assay to monitor cytotoxicity in HepG2 cells - 40 hour (AID 1224879). Also: nearly all actives have a fitted effect of over 40% in size. Also: potency is read from the fitted curve at half-maximal effect. In a few lines:
as §4

Experiment [14] is described as follows: qHTS assay to identify small molecule antagonists of the estrogen related receptor (ERR) signaling pathway from Tox21 library (AID 1224848). Also: nearly all actives have a fitted effect of over 50% in size. In short, it runs like this:
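Cells: ERR line, 2,000/well; 6 h preincubation 37 C/5% CO2. Cpd in DMSO via pin tool; 18 h, 37 C. ONE-Glo, 30 min RT, luminescence.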

Experiment [15] in a line: qHTS assay to identify small molecule agonists of the estrogen related receptor (ERR) signaling pathway from Tox21 library (AID 1224849; calls by dose curve; also: nearly all actives have a fitted effect of over 15% in size). The note with it: ERR reporter cell line, ONE-Glo luciferase, 18 h; at 92.4 µM (top of the series) unless noted. In a few lines: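 Screening used an NTP-provided ERR luciferase cell line. Compounds in DMSO were added 6 h after seeding and left 18 h at 37 C before a 30 min ONE-Glo step and luminescence reading.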

Experiment [16] in a line: qHTS RealTime-Glo MT Cell Viability Assay in HEK293 cells - 32 hour (AID 1224868). In short, it runs like this:
(§5)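 Nonlytic real-time viability readout: viable cells convert prosubstrate to NanoLuc substrate, giving luminescence proportional to live cell number. HEK293, 600 cells/well, compound added after 5 h, continuous culture at 37 C.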

The nature of experiment [17]: A CellTox Green Cytotoxicity Assay to monitor cytotoxicity in HEK293 cells - 40 hour (AID 1224871). Also: nearly all actives have a fitted effect of over 45% in size. In short, it runs like this:
as §2

Experiment [18] can be described thus: qHTS RealTime-Glo MT Cell Viability Assay in HEK293 cells - 16 hour (AID 1224872). Also: nearly all actives have a fitted effect of over 50% in size. Also: potency is read from the fitted curve at half-maximal effect. In short, it runs like this: as §5
Experiment [19] is described as follows: qHTS RealTime-Glo MT Cell Viability Assay in HEK293 cells - 40 hour (AID 1224874). Also: nearly all actives have a fitted effect of over 50% in size. Also: potency is read from the fitted curve at half-maximal effect. The note with it: RealTime-Glo luminescence; max response: active compounds read low. In a few lines: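 Viable HEK293 cells reduce a cell-permeant prosubstrate; the product diffuses out and is consumed by NanoLuc in the medium to give light. Compounds went in after a 5 h incubation and plates were read over the treatment course.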

A short description of experiment [20]: A CellTox Green Cytotoxicity Assay to monitor cytotoxicity in HEK293 cells - 24 hour (AID 1224875). Also: nearly all actives have a fitted effect of over 45% in size. In short, it runs like this:
as §2

Unmarked numbers belong to inactive results. Inconclusive results are not listed. The source made the active and inactive calls. Unless noted, calls follow the shape of the dose curve; as a rule, active = well fitted curve in the direction sought with a large enough effect in the repeat runs; inconclusive = weak or mixed curves; inactive = no such curve, though single readings can be large; an effect the other way counts as inactive or inconclusive.
% is scaled to controls: 0 for no effect and ±100 for the full control effect.

Chain of Thyrotropin receptor (Homo sapiens) (P16473 whole entry, looked up): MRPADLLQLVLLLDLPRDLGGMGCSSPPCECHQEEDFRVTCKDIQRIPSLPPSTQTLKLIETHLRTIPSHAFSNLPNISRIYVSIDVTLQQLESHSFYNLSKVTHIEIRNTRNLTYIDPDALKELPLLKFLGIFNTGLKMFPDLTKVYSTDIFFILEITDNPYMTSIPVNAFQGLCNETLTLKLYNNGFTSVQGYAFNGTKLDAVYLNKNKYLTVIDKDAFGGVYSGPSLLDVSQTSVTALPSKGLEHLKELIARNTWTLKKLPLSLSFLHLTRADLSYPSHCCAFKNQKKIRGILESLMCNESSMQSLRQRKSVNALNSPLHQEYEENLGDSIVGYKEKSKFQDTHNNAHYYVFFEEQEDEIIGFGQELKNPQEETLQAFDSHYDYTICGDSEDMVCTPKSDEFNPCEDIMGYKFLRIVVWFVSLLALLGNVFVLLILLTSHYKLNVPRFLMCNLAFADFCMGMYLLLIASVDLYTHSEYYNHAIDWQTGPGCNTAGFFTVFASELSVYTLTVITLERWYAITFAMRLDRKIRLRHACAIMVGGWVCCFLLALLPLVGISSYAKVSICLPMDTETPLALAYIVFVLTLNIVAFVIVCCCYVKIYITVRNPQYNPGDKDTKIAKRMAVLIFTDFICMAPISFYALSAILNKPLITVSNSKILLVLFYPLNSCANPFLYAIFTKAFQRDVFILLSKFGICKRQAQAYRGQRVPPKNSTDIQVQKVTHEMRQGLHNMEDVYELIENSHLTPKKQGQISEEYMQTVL

Regarding `CC1=C(C=O)C(C)(C)CCC1`, the Potency entry in [1], in [2], in experiment [3], in experiment [5], in experiment [6] and in experiment [7] was “inactive” each time. Besides, the Potency entry in experiment [8], in experiment [9], in [10], in [11], in experiment [12] and in [13] was “inactive” each time. Further, the outcome in experiment [4] was inactive.
On to `COC(OC)(C(=O)c1ccccc1)c1ccccc1`, for which the Potency entry in experiment [1], in experiment [2], in [3], in [14], in [6] and in experiment [16] was “inactive” each time. Moreover, the Potency entry in [7], in [8], in experiment [17], in experiment [18], in experiment [9] and in experiment [10] was “inactive” each time. Also, the Potency entry in experiment [11], in experiment [12] and in experiment [13] was “inactive” throughout. For the same compound, the compound was classed as inactive in experiment [4]. The activity change, positive = activation in experiment [15] is -3.37%. Also, the max response in [19] is 1.09%.
In the case of `O=C(CCCCCCC(=O)Nc1ccccc1)NO`, the Potency entry in experiment [1], in experiment [3], in experiment [5], in experiment [7], in experiment [17] and in [20] was “inactive” each time. The Potency entry in [10] and in experiment [12] was “inactive” in each case. Also, the Potency in experiment [2] was 1690 nM (active); in experiment [8], 4770 nM (active); in experiment [18] it was 2680 nM (active); in experiment [19], 2390 nM (active); in experiment [13] it was 2680 nM (active). Moreover, the compound was classed as inactive in experiment [4].
Regarding `CCC(C(=O)OCCN(CC)CC)c1ccccc1` (stereo not drawn), the Potency entry in experiment [1], in [2], in experiment [3], in [5], in [6] and in experiment [16] was “inactive” throughout. Also, the Potency result in [8], in [17], in experiment [18], in experiment [9], in experiment [20] and in [10] was “inactive” in each case. Moreover, the Potency result in experiment [11], in experiment [12] and in experiment [13] was “inactive” in each case. Besides, in [19], the max response is 8.92%.
Turning to `CCc1cccc(N(C)C(N)=Nc2cccc3ccccc23)c1`, the Potency result in [1], in experiment [2], in experiment [3], in experiment [6], in experiment [7] and in experiment [8] was “inactive” in each case. In addition, the Potency result in experiment [17], in experiment [18], in experiment [20], in experiment [10] and in experiment [11] was “inactive” throughout. The compound was called inactive in [4].
`O=C(NCCCN1CCOCC1)c1ccc(Cl)cc1`: the Potency result in experiment [1], in [2], in experiment [5], in [14], in [6] and in [16] was “inactive” in each case. For the same compound, the Potency result in [8], in experiment [17], in experiment [18], in [9], in [20] and in experiment [10] was “inactive” each time. The Potency entry in experiment [11] and in experiment [12] was “inactive” each time. For the same compound, the outcome in [4] was inactive. In [15], the activity change, positive = activation was 11.6% [at 42.5 µM]. The max response in [19] is 7.84%.
Regarding `COc1ccc(CCC(=O)c2c(O)cc(O[C@@H]3O[C@H](CO)[C@@H](O)[C@H](O)[C@H]3O[C@@H]3O[C@@H](C)[C@H](O)[C@@H](O)[C@H]3O)cc2O)cc1O`, the Potency entry in experiment [1], in [2], in [5], in [14], in experiment [6] and in experiment [16] was “inactive” throughout. Besides, the Potency entry in [7], in experiment [8], in [17], in [18], in experiment [9] and in [20] was “inactive” throughout. The Potency result in [10], in experiment [11], in experiment [12] and in experiment [13] was “inactive” in each case. For the same compound, the compound was called inactive in [4]. Moreover, the max response in [19] was 12.3%.
Take `CCCOc1ccc(S(=O)(=O)N2CCN(CC)CC2)cc1-c1nc2c(CC)n(Cc3ccccn3)nc2c(=O)[nH]1`: the Potency entry in [1], in experiment [2], in experiment [3], in experiment [5], in experiment [6] and in experiment [7] was “inactive” each time. In addition, the Potency result in experiment [8], in experiment [17], in experiment [18], in experiment [20], in [10] and in experiment [11] was “inactive” throughout. Moreover, the Potency result in experiment [12] and in experiment [13] was “inactive” throughout. Moreover, the compound was classed as inactive in experiment [4].
